The list is not random: actives were taken first. Their share in the collection is about 5.4%.
Mdm2-MdmX inh: disrupts the human Mdm2-MdmX interaction; O15151+Q00987; actives 3% (n = 330,000); inhibition, % at 8 µM; SaOS-2 split-luciferase Mdm2/MdmX complementation, luminescence;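 active = inhibition of at least 50% at 8 µM in the primary screen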
Target sequence (O15151 whole entry, looked up): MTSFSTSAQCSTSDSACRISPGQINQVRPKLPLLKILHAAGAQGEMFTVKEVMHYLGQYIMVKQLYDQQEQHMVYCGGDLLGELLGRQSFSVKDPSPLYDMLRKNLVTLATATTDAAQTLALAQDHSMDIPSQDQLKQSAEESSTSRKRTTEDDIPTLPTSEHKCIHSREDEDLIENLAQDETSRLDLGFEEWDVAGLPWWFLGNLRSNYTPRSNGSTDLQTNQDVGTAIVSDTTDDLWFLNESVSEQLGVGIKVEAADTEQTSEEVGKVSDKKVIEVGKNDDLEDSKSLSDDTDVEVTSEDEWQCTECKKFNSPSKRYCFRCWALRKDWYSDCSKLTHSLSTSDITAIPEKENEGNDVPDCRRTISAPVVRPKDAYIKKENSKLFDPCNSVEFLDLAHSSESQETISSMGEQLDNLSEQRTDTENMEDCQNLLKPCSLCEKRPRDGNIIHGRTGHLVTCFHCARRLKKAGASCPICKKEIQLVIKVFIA
Target sequence (Q00987 whole entry, looked up): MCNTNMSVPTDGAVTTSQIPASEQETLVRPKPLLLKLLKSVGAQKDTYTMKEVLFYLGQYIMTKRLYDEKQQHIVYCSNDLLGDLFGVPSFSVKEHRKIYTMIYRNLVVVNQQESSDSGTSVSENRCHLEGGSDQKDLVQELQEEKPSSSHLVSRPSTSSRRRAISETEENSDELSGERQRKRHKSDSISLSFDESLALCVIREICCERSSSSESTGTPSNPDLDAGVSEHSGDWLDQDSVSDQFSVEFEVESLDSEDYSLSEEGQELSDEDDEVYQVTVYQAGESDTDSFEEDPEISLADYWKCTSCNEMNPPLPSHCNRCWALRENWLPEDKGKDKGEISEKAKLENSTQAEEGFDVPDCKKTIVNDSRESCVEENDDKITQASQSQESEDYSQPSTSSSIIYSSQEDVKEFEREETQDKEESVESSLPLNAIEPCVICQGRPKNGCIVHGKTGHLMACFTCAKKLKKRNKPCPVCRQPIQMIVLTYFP
SKKanGAS inh: blocks kanamycin growth of S. pyogenes SKKanGAS strain. BacTiter-Glo, 6 h. inhibition, % at 7.5 µM. actives 1.3% (n = 300,000). AID 1662;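 active = mean replicate score, as percent of positive control median, at least 50; inconclusive = mean below 50 but one replicate at or above 50; inactive = mean and every replicate below 50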;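 also: strain carries kanamycin resistance gene driven by streptokinase promoter and grows in 40 µg/ml kanamycin; loss of luminescence reflects streptokinase promoter inhibition or plain growth inhibition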
CSC inhib: blocks cancer stem cells; actives 1.1% (n = 300,000); inhibition, % at 7.5 µM; cancer stem cell-like cells viability, luminescence; in the data active = inhibition above about 75%; inconclusive = no clear call, values can overlap the other calls; tested in HMLE shEcad cells
MPTP inh: permeability transition pore inhibition; isolated mouse mitochondria, Ca2+ swelling absorbance, 30 min; inhibition, % at 10 µM; actives 1.4% (n = 360,000); AID 602449;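 active = inhibition of 50% or more, scaled per plate between neutral and stimulator controls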
Beta apoptosis: blocks beta cell apoptosis | INS-1E cytokine-induced death, ATP luminescence, 48 h; percent of positive-control rescue, neutral wells zero | protection from apoptosis, % (no concentration beside the values) | actives 0.8% (n = 300,000) | AID 435005;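 active = Every replicate reaches about 75%, or at least half do and their mean reaches it too, limit read from the data; inconclusive = At least half of replicates reach the limit but their mean does not; inactive = Under half of replicates reach the limit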;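 also: higher means more ATP so stronger rescue from cytokine killing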
Calb FLC: affects C. albicans growth with fluconazole. C. albicans CaCi-2 (fluconazole-resistant clinical isolate) + fluconazole, Alamar Blue growth, 48 h. growth inhibition, % (concentration not given with the values). actives 0.57% (n = 300,000). AID 1979;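 active = growth inhibition above about 58% in most replicates, limit read from the data, passing the limit was not always enough; inconclusive = exactly half the replicates above a set limit; inactive = most replicates below a set limit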;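 also: all wells also contain fluconazole at 8 µg/ml as a sub-toxic cotreatment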
Mdm2-MdmX conf: human Mdm2/MdmX binding inhibition, confirmed | inhibition, % at 8 µM | actives 55% (n = 10,000) | luminescent assay | shares compounds with Mdm2-MdmX inh; in the data active = inhibition above about 40%
FLuc counter: counter-screen for Mdm2/MdmX inhibitors: full-length luciferase | actives 77% (n = 6,200) | AID 504607 | shares compounds with Mdm2-MdmX inh | SaOS-2 full-length luciferase counterscreen, luminescence | inhibition, % at 8 µM;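 active = mean inhibition at 8 µM reaching about 37%, which flags the compound as non-specific, limit read from the data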;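 also: p53-null SaOS-2 cells with luciferase driven by a doxycycline-inducible promoter; compound on cells about two nights before reading with doxycycline added after day one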
Numbers stand for hits; 0 = inactive; ? = inconclusive; - = not tested or not shown.

SMILES	Mdm2-MdmX inh	SKKanGAS inh	CSC inhib	MPTP inh	Beta apoptosis	Calb FLC	Mdm2-MdmX conf	FLuc counter
COc1cc(C(=O)Oc2ccccc2/C=N/NC(=O)c2ccc(C)c(Cl)c2)cc(OC)c1OC	58	0	0	0	93	0	0	-
COc1cccc(NC(=O)CCN2C(=O)c3ccc([N+](=O)[O-])cc3C2=O)c1	0	0	0	0	0	0	-	-
CCOc1cc(NC(=O)CCl)c(OCC)cc1NC(=O)CCl	95.5	0	0	0	0	0	80.5	60.4
O=C(CCS(=O)(=O)c1ccccc1)N(CCCN1CCOCC1)c1nc2ccccc2s1	78.2	0	0	0	-	0	43.0	74.2
O=C(N/N=C/c1ccc([N+](=O)[O-])o1)c1cc(-c2cccc(Br)c2)nc2ccccc12	50	98	0	0	0	0	0	-
CC(OC(=O)c1ccc2ccccc2c1)C(=O)N(C)Cc1ccccc1 (stereo unspecified)	0	-	0	0	0	-	-	-
CCOc1cc(CNn2nnnc2N)ccc1OCC(=O)NC(C)(C)C	0	0	0	0	-	?	-	-
Cc1nc(NS(=O)(=O)c2cccs2)c2c3c(sc2n1)CCC3	0	0	0	0	-	?	-	-
CCOc1cc(C#N)c(NC(=O)CSc2nnnn2-c2ccc(OC)cc2)cc1OCC	0	0	0	0	0	0	-	-
COc1cc(C2CC(=O)N(c3ccc(C)cc3)C(=O)C2)cc(OC)c1OC	54	0	0	0	0	0	41	61
CC(=O)CSc1nnc2cc(C)c3ccccc3n12	0	0	0	0	-	0	-	-
OCCCNc1cc(-c2ccnc(Nc3cccc(Cl)c3)n2)ccn1	100	0	0	0	0	114	100	50
CCCn1c(N)c(C(=O)CN(C)CC(=O)Nc2cccc(F)c2)c(=O)[nH]c1=O	0	-	0	0	0	-	-	-
O=C(C[C@H]1C[C@H](C(=O)N2CCCCC2)[C@@]2(CCc3ccccc3)c3[nH]c4ccc(Cl)cc4c3CCN2C1=O)NCc1cccc(C(F)(F)F)c1	66.2	-	-	0	-	-	61.5	0
Cc1ccc(C(C)C)c(OCC(=O)NC(=S)Nc2ccccc2N2CCOCC2)c1	0	0	0	0	0	-	-	-
Cc1c(Cc2ccc3c(c2)OCO3)sc(NC(=O)C(C)(C)C)c1C#N	57.6	0	0	0	0	0	0	-
Cc1cccc(/C=C2/Sc3ccc(C(=O)NCCCN4CCOCC4)cc3NC2=O)c1	52.7	0	114.8	0	0	0	0	-
COc1ccc(-c2nc(N/N=C(\C)c3ccc(O)cc3)c3ccccc3n2)cc1	85.6	0	0	0	0	0	0	-
COc1ccc(N/N=C(/N=Nc2nc(C)cc(=O)[nH]2)c2ccccc2)cc1	54	0	0	0	91	0	77	0
O=C(NCc1ccccc1)c1nc(S(=O)(=O)Cc2ccccc2)ncc1Cl	74	0	0	0	0	0	67	0
COC(=O)[C@@]1(Cc2ccc(F)cc2)[C@H]2c3cc(C(=O)N4CCCC4)n(CCCNc4ncc(C(F)(F)F)cc4Cl)c3C[C@H]2CN1C(=O)c1ccccc1	62	0	0	0	0	0	0	-
Cc1ccc(SCCCCN2CCOCC2)cc1	0	0	0	0	0	0	-	-
O=C(CCCc1nc2ccccc2s1)NCc1ccccc1	0	0	0	0	0	0	-	-
COc1ccc(NC(=O)CSc2nncn2C)c([N+](=O)[O-])c1	0	0	0	0	0	0	-	-
Cc1ccc(OCC(O)Cn2c(=N)n(CCN3CCCCC3)c3ccccc32)cc1 (stereo unspecified)	68.5	0	0	0	0	0	57.9	47.5
SMILES	Mdm2-MdmX inh	SKKanGAS inh	CSC inhib	MPTP inh	Beta apoptosis	Calb FLC	Mdm2-MdmX conf	FLuc counter
CC(=O)N1CCN(CC(C)(C)NS(=O)(=O)c2ccccc2)CC1	0	-	0	0	0	-	-	-
Nc1nc2c(s1)CCc1c-2cnn1-c1ccccc1	0	0	0	0	0	0	-	-
CCNC(=S)NNC(=O)c1cc(-c2cccc(OCC)c2)nc2ccccc12	0	0	0	0	0	0	-	-
Cc1ccccc1C(=O)N1CCN(c2ccc(NC(=O)CSc3ccc(Cl)cc3)cc2)CC1	61	0	0	0	0	0	49	42
COc1cc(C#N)ccc1OC(=O)c1cccc(S(=O)(=O)N2CCN(C)CC2)c1	0	0	0	0	0	0	-	-
C/C(=N\NC(=O)c1c[nH]c2ccccc12)c1ccccn1	0	0	0	0	0	0	-	-

Screening data deposited in PubChem by several laboratories.
